In the library only some 19% were active in any assay of this set; here they are far more common.
VP16 counter: inhibits Gal4-VP16 luciferase reporter, ROR gamma counter-screen; 310,000 tested, 3.5% active; Potency, µM (highest dose often 53.6 µM), actives largely listed as inhibitors; Drosophila S2 Gal4-VP16 UAS-luciferase, luminescence, 20 h;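 also: Gal4-VP16 expression switched on by copper sulfate through the metallothionein promoter; nearly all actives have a fitted effect of over 50% in size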
TDP1 cell CPT: growth inhibition of DT40 Tdp1-/-;hTDP1 cells with camptothecin (screen for TDP1 inhibitors); chicken DT40 Tdp1-/-;hTDP1 cells + 20 nM CPT, ATP luminescence, 48 h; Potency, µM (series often up to 46.2 µM), most hits filed as inhibitors; 420,000 tested, 12% active; AID 686979; also: nearly all actives have a fitted effect of over 55% in size
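Chicken DT40 Tdp1-/- cells complemented with human TDP1, 400 cells/well, exposed to compounds plus 20 nM camptothecin for at least 48 h at 37 C; viability read as ATP content by CellTiter-Glo luminescence.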
RORg inh: inhibitors of mouse ROR gamma transcriptional activity. P51450. Drosophila S2 Gal4-RORgamma UAS-luciferase reporter, 20 h. Potency, µM (top dose mostly 53.6 µM), most hits filed as inhibitors. 310,000 tested, 5.4% active. AID 2551; also: nearly all actives have a fitted effect of over 60% in size
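Stably transfected Drosophila Schneider cells are the test system, with ROR gamma fused to Gal4 and luciferase under UAS control; luminescence is read after 20 hr of 700 uM copper sulfate induction at ambient temperature.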
DT40 TDP1 no CPT: qHTS for Inhibitors of human tyrosyl-DNA phosphodiesterase 1 (TDP1): qHTS in cells in absence of CPT. DT40 Tdp1-/- hTDP1 cells, no CPT, ATP luminescence, 48 h. Potency, µM (highest dose often 46.2 µM), usual class: inhibitors. 420,000 tested, 15% active; also: nearly all actives have a fitted effect of over 55% in size
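Growth of hTDP1-complemented DT40 Tdp1-knockout cells is measured by ATP luminescence after at least 48 hr compound exposure at 37 °C, with DMSO substituting for the 20 nM CPT used in the parallel screen.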
TDP1 inh: TDP1 (human) enzyme inhibition; Q9NUW8; recombinant TDP1, AlphaScreen DNA substrate cleavage; Potency, µM (series often up to 130 µM), actives largely listed as inhibitors; 350,000 tested, 0.28% active; AID 485290; also: nearly all actives have a fitted effect of over 40% in size
Target sequence (Q9NUW8 whole entry, looked up): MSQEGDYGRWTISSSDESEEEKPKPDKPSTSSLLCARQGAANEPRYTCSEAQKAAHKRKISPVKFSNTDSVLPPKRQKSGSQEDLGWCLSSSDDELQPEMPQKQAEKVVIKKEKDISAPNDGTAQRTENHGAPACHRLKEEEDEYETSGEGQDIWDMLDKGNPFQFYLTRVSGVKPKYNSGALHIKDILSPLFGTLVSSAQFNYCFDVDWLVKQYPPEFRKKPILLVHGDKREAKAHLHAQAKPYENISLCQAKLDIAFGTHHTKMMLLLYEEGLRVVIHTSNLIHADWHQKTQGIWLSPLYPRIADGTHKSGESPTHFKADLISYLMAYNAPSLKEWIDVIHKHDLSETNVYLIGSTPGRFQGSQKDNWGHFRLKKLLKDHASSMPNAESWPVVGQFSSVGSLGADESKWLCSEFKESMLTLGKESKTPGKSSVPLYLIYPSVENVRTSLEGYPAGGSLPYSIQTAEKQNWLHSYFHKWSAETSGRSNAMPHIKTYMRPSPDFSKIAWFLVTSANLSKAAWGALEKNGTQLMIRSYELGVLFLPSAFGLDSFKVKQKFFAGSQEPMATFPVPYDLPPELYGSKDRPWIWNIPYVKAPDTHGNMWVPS
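AlphaScreen read-out: signal falls as enzyme removes the 3' tyrosine-FITC from a 5'-biotinylated DNA oligo (15 nM, 5 min, RT). Enzyme was E. coli-made recombinant Tdp1 at 1 nM, exposed to compound for 15 min beforehand; beads 10 ug/ml, 10 min.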
Hits are given with their value; [ ] = dose if it differs, or a comment. Calls follow the shape of the dose curve; as a rule, active = well fitted curve in the direction sought with a large enough effect; inconclusive = small, poorly fitted or top-dose-only effect, or another doubt; inactive = no such curve, though single readings can be large; an effect the other way counts as inactive or inconclusive.

Screening COc1ccc(CNC(=O)c2ccc3nc(C)c(N(C)Cc4ccc(NC(C)=O)cc4)n3c2)cc1 returned TDP1 cell CPT 13µM and DT40 TDP1 no CPT 16µM.
Screening COCc1cc(/C=N\NC(=O)COc2ccccc2)ccc1OC returned VP16 counter inactive, TDP1 cell CPT inactive, RORg inh inactive, DT40 TDP1 no CPT inactive and TDP1 inh inactive.
`COc1cc(OC)c(C(=O)NC23CC4CC(CC(C4)C2)C3)cc1OC` gave VP16 counter inactive, TDP1 cell CPT inconclusive, RORg inh inconclusive, DT40 TDP1 no CPT 18µM and TDP1 inh inactive.
Screening CC(=O)Nc1ccc(SCC(c2ccccc2)N2CCN(CC(C)C)CCC2=O)cc1 (stereo not given) returned VP16 counter inactive, RORg inh inconclusive and TDP1 inh inactive.
Screening CC(=O)Nc1ccc(NC(=O)c2ccc(-n3c(C)ccc3C)cc2)cc1 returned VP16 counter inactive, TDP1 cell CPT inconclusive, RORg inh inactive, DT40 TDP1 no CPT 16.4µM and TDP1 inh inactive.
Screening CSc1ncnc2c1ncn2CCCN1CCN(c2ccccn2)CC1 returned TDP1 cell CPT inconclusive and DT40 TDP1 no CPT 16.4µM.
Cc1nnc(-c2cccc(Br)c2)c2cn(-c3ccccc3Cl)nc12 was read as VP16 counter inactive, TDP1 cell CPT 23µM, RORg inh inactive, DT40 TDP1 no CPT inconclusive and TDP1 inh inactive.
CCOc1ccc(-n2c(=S)sc3c(=O)[nH]c(SCC(=O)N4CCC(C)CC4)nc32)cc1 was read as VP16 counter inactive, TDP1 cell CPT inactive, RORg inh inactive, DT40 TDP1 no CPT inconclusive and TDP1 inh inactive.
`CCC(C(=O)OC)n1nnc2sc(-c3ccccc3)cc2c1=O` (stereo not given) gave TDP1 cell CPT inconclusive, DT40 TDP1 no CPT 15µM and TDP1 inh inactive.
`CCOC(=O)c1c(C)n(-c2ccccc2)c2ccc(OC(=O)c3ccccc3NC(=O)C(C)C)cc12` gave TDP1 cell CPT inconclusive, DT40 TDP1 no CPT 18µM and TDP1 inh inactive[12.3 µM].
For CC1(C(=O)OCC(=O)NCCNC(=O)COC(=O)C2(C)CC2(Cl)Cl)CC1(Cl)Cl (stereo not given) the results were VP16 counter inactive, TDP1 cell CPT inconclusive, RORg inh inactive, DT40 TDP1 no CPT 16µM and TDP1 inh inactive.
`Cc1ccccc1-c1nc(SCc2cccnc2)c2c(=O)n(C)c(=O)n(C)c2n1` gave VP16 counter inactive, TDP1 cell CPT inactive, RORg inh inactive, DT40 TDP1 no CPT inactive and TDP1 inh inactive.
Screening O=C(Nc1ccon1)c1ccc(S(=O)(=O)N2CCCCCC2)cc1 returned VP16 counter inactive, TDP1 cell CPT inactive, RORg inh inconclusive, DT40 TDP1 no CPT inactive and TDP1 inh inactive.
For Cc1nc2ncnn2c(Nc2ccc3c(c2)OCO3)c1Cc1ccccc1 the results were VP16 counter inactive, TDP1 cell CPT inconclusive, RORg inh inactive[10 µM], DT40 TDP1 no CPT inconclusive and TDP1 inh inactive.
`COc1ccc(C2C(=O)N(C3CCCCCC3)CC(=O)N2Cc2ccccc2)cc1` (stereo not given) gave TDP1 cell CPT 23µM, DT40 TDP1 no CPT 26µM and TDP1 inh inactive.
`CCCCC(=O)Nc1cccc(NC(=S)NC(=O)COc2ccccc2Cl)c1` gave VP16 counter inactive, TDP1 cell CPT inactive, RORg inh inactive, DT40 TDP1 no CPT inactive and TDP1 inh inactive.
For COc1ccc(N2CCN(C(=O)C(C)n3nc(C)c4sc5ccccc5c4c3=O)CC2)cc1 (stereo not given) the results were TDP1 cell CPT inconclusive, DT40 TDP1 no CPT 16µM and TDP1 inh inactive.
For CCN(CC(=O)Nc1ccccc1OC)C(=O)CSCc1ccc(C)cc1 the results were TDP1 cell CPT inconclusive, DT40 TDP1 no CPT inconclusive and TDP1 inh inactive.
`CN1CCC2(CC1)Nc1nc(SCc3ccc(Cl)cc3)nn1C1=C2CN(C)CC1` gave VP16 counter inactive, TDP1 cell CPT inconclusive, RORg inh inactive, DT40 TDP1 no CPT 23µM and TDP1 inh inactive.
CCCNC(=O)Nc1ccc2c(c1)OC[C@H](C)N(C(=O)C1CCCCC1)C[C@@H](C)[C@H](OC)CN(C)C2=O was read as TDP1 cell CPT inactive and DT40 TDP1 no CPT inactive.
`Cc1ccc(NC(=O)CN2CCc3ccccc3C2)cc1S(=O)(=O)N(C)C` gave VP16 counter inactive, TDP1 cell CPT inconclusive, RORg inh inactive, DT40 TDP1 no CPT 23.1µM and TDP1 inh inactive.
`Cc1cc(C(C)(C)C)oc1C(=O)O` gave VP16 counter inactive, TDP1 cell CPT inactive, RORg inh inactive, DT40 TDP1 no CPT inactive and TDP1 inh inactive.
For O=C(CN(C(=O)c1cc2c(s1)CCC2)C1CCCC1)NCc1cccs1 the results were VP16 counter inactive, TDP1 cell CPT 8.2µM, RORg inh inactive, DT40 TDP1 no CPT 18µM and TDP1 inh inactive.
For CCOC(=O)[C@]12CCC=C1N(Cc1ccco1)C(=O)[C@H](CC(=O)NCCCN1CCCC1=O)C2 the results were TDP1 cell CPT inactive and DT40 TDP1 no CPT inactive.
Cc1cccc(-c2ocnc2C(=O)N2CCN(C(=O)c3cccs3)CC2)c1 was read as VP16 counter inactive, TDP1 cell CPT inactive, RORg inh inactive and DT40 TDP1 no CPT inconclusive.
`Cc1cc(C(=O)OCC(=O)Nc2ccc(F)c(F)c2F)c(C)o1` gave VP16 counter inactive, TDP1 cell CPT inconclusive, RORg inh inactive, DT40 TDP1 no CPT inconclusive and TDP1 inh inactive.
Screening Cc1ccc[n+](CC(=O)c2ccc(Br)cc2)c1 returned VP16 counter inactive, TDP1 cell CPT inactive, RORg inh inactive and DT40 TDP1 no CPT inactive.
For COC(=O)[C@@H](NCc1cccc(CN[C@H](C(=O)OC)C(C)C)c1)C(C)C the results were VP16 counter inactive, TDP1 cell CPT inactive, RORg inh inactive and DT40 TDP1 no CPT inactive.
O=C(N/N=C/c1ccc(OC2CSC2)cc1)c1ccccc1 was read as VP16 counter inactive, TDP1 cell CPT inactive, RORg inh inconclusive, DT40 TDP1 no CPT inactive and TDP1 inh inactive.
`CC(C)(C)OC(=O)COc1cc(OCC(=O)OC(C)(C)C)c2c(=O)cc(-c3ccccc3)oc2c1` gave VP16 counter inactive, TDP1 cell CPT inconclusive, RORg inh inactive, DT40 TDP1 no CPT 18µM and TDP1 inh inactive.
For COc1cc(Cn2c3ccc(NC(=O)CCc4ccccc4)cc3c(=O)n2C)ccc1F the results were TDP1 cell CPT 6.51µM and DT40 TDP1 no CPT 2.91µM.
O=C(Nc1ccc(OC(F)(F)F)cc1)C1CCCN(C(=O)c2ccc(Cl)cc2)C1 (stereo not given) was read as TDP1 cell CPT 16µM, DT40 TDP1 no CPT 12µM and TDP1 inh inactive.
`CCCS(=O)(=O)N1CCC(n2c(C)nc3cccnc32)CC1` gave TDP1 cell CPT 18µM, DT40 TDP1 no CPT 18µM and TDP1 inh inactive.
Screening COc1ccc(NS(=O)(=O)c2ccc(C)c(C(=O)NCC(c3ccco3)N3CCCCC3)c2)cc1 (stereo not given) returned TDP1 cell CPT inconclusive, DT40 TDP1 no CPT inconclusive and TDP1 inh inactive.
For COc1ccccc1-c1cc(C(F)(F)F)nc(S(=O)(=O)CCCC(=O)O)n1 the results were VP16 counter inconclusive, TDP1 cell CPT 14µM, RORg inh inconclusive, DT40 TDP1 no CPT inconclusive and TDP1 inh inactive.
